# Measured values as given in the supplement of paper PMC8728848.
# Shown is part of a subset that was picked to be rich in the strongest signals.
# Columns and labels:
# Experiment in all cases: glycan array binding signal (z-score within array); higher = stronger binding
# Conditions in all cases: glycan notation: IUPAC condensed, linker removed
# [1] = target: Fuc(a1-2)Gal(b1-3)GalNAc(b1-3)Gal(a1-4)Gal(b1-4)Glc
# Summary of the method: (§1)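 From the Consortium for Functional Glycomics database, 3228 arrays were curated, keeping only those whose protein sequence was available. Binding is given as a within-array Z-score averaged across arrays sharing a protein sequence and across linkers. Negative Z-scores can be read as non-binding.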
# [2] = target: Fuc(a1-2)Gal(b1-3)GlcNAc(b1-3)[Fuc(a1-2)Gal(b1-3)GlcNAc(b1-6)]GalNAc
# Summary of the method: as §1
# [3] = target: Fuc(a1-2)Gal(b1-4)[Fuc(a1-3)]GlcNAc
# Summary of the method: as §1
# [4] = target: Fuc(a1-2)[Gal(a1-3)]Gal(b1-4)GlcNAc(b1-2)Man(a1-3)[Fuc(a1-2)[Gal(a1-3)]Gal(b1-4)GlcNAc(b1-2)Man(a1-6)]Man(b1-4)GlcNAc(b1-4)GlcNAc
# Summary of the method: as §1
# [5] = target: Fuc(a1-2)[Gal(a1-3)]Gal(b1-4)[Fuc(a1-3)]GlcNAc(b1-3)GalNAc
# Summary of the method: as §1
# [6] = target: Fuc(a1-2)[GalNAc(a1-3)]Gal(b1-3)GlcNAc
# Summary of the method: as §1
# [7] = target: Fuc(a1-3)[Gal(b1-4)]GlcNAc(b1-3)GalNAc
# Summary of the method: as §1
# [8] = target: Fuc(a1-3)[Gal3S(b1-4)]GlcNAc
# Summary of the method: as §1
# [9] = target: Gal(a1-3)Gal(b1-3)GlcNAc(b1-2)Man
# Summary of the method: as §1
# Gal(a1-6)Glc = target: Gal(a1-6)Glc
# Summary of the method: as §1
# [10] = target: Gal(b1-3)GlcNAc(a1-6)Gal(b1-4)GlcNAc
# Summary of the method: as §1
# [11] = target: Gal(b1-4)GlcNAc(b1-2)Man(a1-3)[Gal(b1-4)GlcNAc(b1-2)Man(a1-6)][Gal(b1-4)GlcNAc(b1-4)]Man(b1-4)GlcNAc(b1-4)[Fuc(a1-6)]GlcNAc
# Summary of the method: as §1
# [12] = target: Gal(b1-4)GlcNAc(b1-2)Man(a1-3)[Gal(b1-4)GlcNAc(b1-2)Man(a1-6)][GlcNAc(b1-4)]Man(b1-4)GlcNAc(b1-4)[Fuc(a1-6)]GlcNAc
# Summary of the method: as §1
# [13] = target: Gal(b1-4)GlcNAc(b1-2)[Gal(b1-4)GlcNAc(b1-6)]Man(a1-6)[GlcNAc(b1-4)][Gal(b1-4)GlcNAc(b1-2)Man(a1-3)]Man(b1-4)GlcNAc(b1-4)GlcNAc
# Summary of the method: as §1
# [14] = target: Gal(b1-4)GlcNAc(b1-3)Gal(b1-3)GalNAc
# Summary of the method: as §1
# [15] = target: Gal(b1-4)GlcNAc(b1-3)Gal(b1-4)GlcNAc(b1-2)Man(a1-3)[Gal(b1-4)GlcNAc(b1-3)Gal(b1-4)GlcNAc(b1-2)Man(a1-6)]Man(b1-4)GlcNAc(b1-4)[Fuc(a1-6)]GlcNAc
# Summary of the method: as §1
# Gal3S(b1-3)GalNAc = target: Gal3S(b1-3)GalNAc
# Summary of the method: as §1
# [16] = target: GlcA3S(b1-3)Gal(b1-4)GlcNAc(b1-2)Man
# Summary of the method: as §1
# [17] = target: GlcNAc(a1-4)Gal(b1-4)GlcNAc(b1-3)Gal(b1-4)Glc
# Summary of the method: as §1
# [18] = target: GlcNAc(a1-4)Gal(b1-4)GlcNAc(b1-3)Gal(b1-4)[Fuc(a1-3)]GlcNAc(b1-3)Gal(b1-4)[Fuc(a1-3)]GlcNAc
# Summary of the method: as §1
# [19] = target: GlcNAc(b1-2)Man(a1-3)[GlcNAc(b1-2)Man(a1-6)]Man(b1-4)GlcNAc(b1-4)[Fuc(a1-6)]GlcNAc
# Summary of the method: as §1
# [20] = target: GlcNAc(b1-2)[GlcNAc(b1-4)]Man(a1-3)[GlcNAc(b1-4)][GlcNAc(b1-2)[GlcNAc(b1-6)]Man(a1-6)]Man(b1-4)GlcNAc(b1-4)[Fuc(a1-6)]GlcNAc
# Summary of the method: as §1
# [21] = target: GlcNAc(b1-2)[GlcNAc(b1-6)]Man(a1-6)[GlcNAc(b1-2)Man(a1-3)]Man(b1-4)GlcNAc(b1-4)GlcNAc
# Summary of the method: as §1
# [22] = target: GlcNAc(b1-3)Gal(b1-4)GlcNAc(b1-2)Man(a1-3)[GlcNAc(b1-3)Gal(b1-4)GlcNAc(b1-2)Man(a1-6)]Man(b1-4)GlcNAc(b1-4)GlcNAc
# Summary of the method: as §1
# [23] = target: GlcNAc(b1-3)Gal(b1-4)GlcNAc(b1-3)Gal(b1-4)GlcNAc
# Summary of the method: as §1
# [24] = target: GlcNAc(b1-3)Gal(b1-4)GlcNAc(b1-3)Gal(b1-4)GlcNAc(b1-2)Man(a1-3)[GlcNAc(b1-3)Gal(b1-4)GlcNAc(b1-3)Gal(b1-4)GlcNAc(b1-2)Man(a1-6)]Man(b1-4)GlcNAc(b1-4)[Fuc(a1-6)]GlcNAc
# Summary of the method: as §1
# [25] = target: GlcNAc(b1-3)[GlcNAc(b1-6)]GalNAc
# Summary of the method: as §1
# [26] = target: Kdn(a2-3)Gal(b1-4)[Fuc(a1-3)]GlcNAc
# Summary of the method: as §1
# Man(b1-4)GlcNAc = target: Man(b1-4)GlcNAc
# Summary of the method: as §1
# [27] = target: Neu5Ac(a2-3)Gal(b1-3)GlcNAc6S
# Summary of the method: as §1
binder,measurement,setting,value
"Clec18Av1 (Homo sapiens), A5D8T8 (protein) MLHPETSPGRGHLLAVLLALLGTAWAEVWPPQLQEQAPMAGALNRKESFLLLSLHNRLRSWVQPPAADMRRLDWSDSLAQLAQARAALCGTPTPSLASGLWRTLQVGWNMQLLPAGLVSFVEVVSLWFAEGQRYSHAAGECARNATCTHYTQLVWATSSQLGCGRHLCSAGQAAIEAFVCAYSPRGNWEVNGKTIVPYKKGAWCSLCTASVSGCFKAWDHAGGLCEVPRNPCRMSCQNHGRLNISTCHCHCPPGYTGRYCQVRCSLQCVHGRFREEECSCVCDIGYGGAQCATKVHFPFHTCDLRIDGDCFMVSSEADTYYRARMKCQRKGGVLAQIKSQKVQDILAFYLGRLETTNEVIDSDFETRNFWIGLTYKTAKDSFRWATGEHQAFTSFAFGQPDNHGFGNCVELQASAAFNWNDQRCKTRNRYICQFAQEHISRWGPGS",glycan array binding signal (z-score),[1],-0.849
same,glycan array binding signal (z-score),[2],4.48
same,glycan array binding signal (z-score),[3],-0.818
same,glycan array binding signal (z-score),[4],3.05
same,glycan array binding signal (z-score),[5],-0.446
same,glycan array binding signal (z-score),[6],-0.502
same,glycan array binding signal (z-score),[7],1.02
same,glycan array binding signal (z-score),[8],-0.843
same,glycan array binding signal (z-score),[9],3.22
same,glycan array binding signal (z-score),Gal(a1-6)Glc,-0.747
same,glycan array binding signal (z-score),[10],4.04
same,glycan array binding signal (z-score),[11],2.24
same,glycan array binding signal (z-score),[12],0.712
same,glycan array binding signal (z-score),[13],3.23
same,glycan array binding signal (z-score),[14],3.37
same,glycan array binding signal (z-score),[15],2.85
same,glycan array binding signal (z-score),Gal3S(b1-3)GalNAc,-0.82
same,glycan array binding signal (z-score),[16],-0.197
same,glycan array binding signal (z-score),[17],-0.356
same,glycan array binding signal (z-score),[18],4.79
same,glycan array binding signal (z-score),[19],3.54
same,glycan array binding signal (z-score),[20],-0.868
same,glycan array binding signal (z-score),[21],-0.432
same,glycan array binding signal (z-score),[22],1.53
same,glycan array binding signal (z-score),[23],-0.861
same,glycan array binding signal (z-score),[24],-0.74
same,glycan array binding signal (z-score),[25],-0.808
same,glycan array binding signal (z-score),[26],0.16
same,glycan array binding signal (z-score),Man(b1-4)GlcNAc,-0.825
same,glycan array binding signal (z-score),[27],-0.859
